This is part of a sample that, as a whole, favours compounds with a hit. Of some 79,000 tested, about 15% had one in any assay. Activity calls are given as the source filed them. Rule as the data show it: active = growth inhibition above about 70%; inactive = the rest.

The assay can be described thus: NCI Yeast Anticancer Drug Screen. Data for the mlh1 rad18 strain (AID 175). The following applies: S. cerevisiae mlh1 rad18 strain growth inhibition; at 50.0 µM (retest, dose inferred, filed as 5.0); stronger effect = higher value. The procedure, abridged: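 Inhibition values reflect reduced growth of mutant yeast versus vehicle-treated controls following compound exposure; the mutations affect DNA damage repair.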
For the compound `N#C/C(=C\C(Cl)=C/c1ccccc1)C(N)=S`, the growth inhibition was 98% (active).

Take `CC[N+](C)(CC)CCC(=O)/C=C/c1ccccc1`: the growth inhibition is 46% (inactive).

With `CC(=O)n1c(=S)n(C(C)=O)c2ccccc21`, the growth inhibition is 94% (active).

Consider `Nc1ccccc1/C=C1/Sc2cc[nH]c2C1=O`, for which the growth inhibition is 10% (inactive).

As to `C=C1CC2(CCCC3(CC(=C)C(=O)O3)C2(C)C)OC1=O` (stereo not given), the growth inhibition was 97% (active).

In the case of `O=C1/C(=C\c2ccc(Cl)cc2Cl)Sc2scc(-c3ccc(O)c(O)c3)[n+]21`, the growth inhibition is 68% (inactive).

For `COc1cc(OC(C)C)cc2c1C(=O)C(C(O)(O)C(F)(F)F)=CC2=O`, the growth inhibition is 77% (active).

Turning to `Cc1c(N=Nc2ccc(Br)cc2)c(-c2ccccc2)nn1C(N)=S`, the growth inhibition was 97% (active).

For `COc1ccc2nc3c([N+](=O)[O-])ccc(NCCCN(C)C)c3c(N)c2c1`, the growth inhibition is 95% (active).

Take `CN(C)CCC[Si]1(C)c2ccccc2CCc2ccccc21`: the growth inhibition was 26% (inactive).

Take `CC(=O)N(C)c1cc(NCc2ccccc2)ccc1OCc1ccccc1`: the growth inhibition was 96% (active).

In the case of `ClCCOCCOc1c(Cl)cc(Cl)c(Cl)c1Cl`, the growth inhibition was 26% (inactive).

Take `Nc1ccc2nc(N)sc2c1`: the growth inhibition is 4% (inactive).

In the case of `CC(C)(C)c1cc(C2c3cc4c(cc3OC(O)(CO)C2C(=O)O)OCO4)cc(C(C)(C)C)c1O` (stereo not given) (tested in a mixture with another compound), the growth inhibition was 73% (active).

For the compound `COc1ccc(C2COc3c(ccc(O)c3O)C2)cc1OC` (stereo not given), the growth inhibition is 74% (active).

On to `Cc1ccc(OCC2CO2)c(Br)c1` (stereo not given), for which the growth inhibition was 84% (active).

On to `CCN(CC)CCNc1ccc(C)c2sc3c(OC)cccc3c(=O)c12`, for which the growth inhibition is 36% (inactive).

For the compound `CC(C)C(O)C(C)C`, the growth inhibition is 2% (inactive).

On to `O=C1CSC2(CCN(CCCN3c4ccccc4Sc4ccc(Cl)cc43)CC2)N1`, for which the growth inhibition is 99% (active).

Turning to `C1=CN2C(c3ccccc3)=NN(c3ccccc3)[C@@H]2c2ccccc21`, the growth inhibition was 72% (active).

As for `CC(=O)Nc1ccc(-c2csc(Nc3ccnc4cc(Cl)ccc34)n2)cc1`, the growth inhibition was 27% (inactive).

`O=C(Nc1ccc(/C=C/c2ccc(NC(=O)c3cc(S(=O)(=O)O)c4cccnc4c3O)cc2S(=O)(=O)O)c(S(=O)(=O)O)c1)c1cc(S(=O)(=O)O)c2cccnc2c1O`: the growth inhibition is 97% (active).

Turning to `COc1ccccc1C1C2=C(COC2=O)OC(C)(C)Oc2cc3c(cc21)OCO3` (stereo not given), the growth inhibition was 96% (active).

For the compound `COC(=O)CSc1n[nH]c(-c2ccc(O)c([N+](=O)[O-])c2)n1`, the growth inhibition is 57% (inactive).

As for `COc1ccc(CN2CCCN(Cc3ccc(OC)cc3OC)C2c2cccc([N+](=O)[O-])c2O)c(OC)c1`, the growth inhibition is 70% (active).

Consider `Oc1c(Cl)cc(C(c2cc(Cl)c(O)c(Cl)c2)C(Cl)(Cl)Cl)cc1Cl`, for which the growth inhibition was 98% (active).

Take `Cc1cc(Cl)cc2c1NC(=O)C2(O)C/C(=N/NC(=O)CC#N)c1cccc([N+](=O)[O-])c1` (stereo not given): the growth inhibition is -23% (inactive).

Take `COc1ccc(C2Oc3ccc(Cl)cc3C=C2[N+](=O)[O-])cc1` (stereo not given): the growth inhibition is 95% (active).

With `CN(Cc1cc(Cl)cc(Cl)c1O)Cc1c(O)ccc2ccccc12`, the growth inhibition was 99% (active).

For `Cc1c(NC(=O)/C(=N/NC(=S)N=N)C2C(=O)CC(C)(C)CC2=O)c(O)c2ccccc2c1O`, the growth inhibition is 98% (active).

Consider `O=C1CCC(Cc2ccccc2Br)C(=O)N1` (stereo not given), for which the growth inhibition was 6% (inactive).

With `O=C1CSc2ccccc2-n2cccc21`, the growth inhibition was 15% (inactive).

Consider `CCCc1cc2c(cc1CS(=O)(=O)CC)OCO2`, for which the growth inhibition is -6% (inactive).

For the compound `CS(=O)(=O)C(c1nc2nnc(NC(=O)Nc3ccc(Cl)cc3)n2[nH]c1=O)c1nc2nnc(NC(=O)Nc3ccc(Cl)cc3)n2[nH]c1=O`, the growth inhibition was 32% (inactive).

Consider `COc1cc(C2c3cc4c(cc3OC3(O)C=C(C)OC(=O)C23)OCO4)cc(OC)c1OC` (stereo not given), for which the growth inhibition was -10% (inactive).

For the compound `CC(C)OCc1cccc2ccnc(COC(C)C)c12`, the growth inhibition was 50% (inactive).

Regarding `COc1cc2c(cc1OC)-c1nc(Nc3ccccc3)sc1CC2`, the growth inhibition is 95% (active).

As for `NC(=O)CCSC(=S)N1CCOCC1`, the growth inhibition was 2% (inactive).

Consider `CC1=C(c2ccccc2)C(=O)OC1=O`, for which the growth inhibition is 14% (inactive).

In the case of `CC1=C(C)CC2C(=O)C(C(O)CC(C)C)=CC(=O)C2C1` (stereo not given), the growth inhibition was 97% (active).
